Data: PubChem BioAssay AID690 (Sanford-Burnham Center for Chemical Genomics, 2007)
Out of some 96,000 compounds screened, about 80 (0.08%) were called active. The rule behind the calls is not given here. Not all results are given here. Potency and affinity values are given separately.

Molecular target: Alkaline phosphatase, placental type (Homo sapiens) (UniProt P05187)
Assay: PLAP enzyme inhibitors, biochemical, luminescence, HTS (AID 690)
Settings: purified PLAP, luminescent substrate; at 20 µM; stronger effect = higher value

Chain of Alkaline phosphatase, placental type (Homo sapiens) (P05187 whole entry, looked up): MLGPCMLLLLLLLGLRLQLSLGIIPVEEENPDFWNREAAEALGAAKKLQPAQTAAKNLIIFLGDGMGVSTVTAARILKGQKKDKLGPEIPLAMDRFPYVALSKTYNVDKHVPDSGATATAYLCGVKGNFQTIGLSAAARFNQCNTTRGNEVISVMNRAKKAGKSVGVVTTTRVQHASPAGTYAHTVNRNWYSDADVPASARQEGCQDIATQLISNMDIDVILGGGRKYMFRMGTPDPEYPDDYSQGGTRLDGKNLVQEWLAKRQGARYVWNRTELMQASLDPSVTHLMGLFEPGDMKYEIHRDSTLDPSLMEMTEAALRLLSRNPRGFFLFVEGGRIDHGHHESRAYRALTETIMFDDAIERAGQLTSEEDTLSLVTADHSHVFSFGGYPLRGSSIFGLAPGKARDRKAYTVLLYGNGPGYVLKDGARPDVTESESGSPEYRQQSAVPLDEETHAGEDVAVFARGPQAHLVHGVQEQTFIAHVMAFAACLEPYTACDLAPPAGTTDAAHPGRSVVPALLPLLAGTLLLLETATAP

inhibition, inactive:
CCCc1nc(NCc2ccccn2)c2nnn(Cc3ccccc3F)c2n1 -1.1%, COc1ccc(NC(=O)Cc2cccs2)c(OC)c1 9.5%, O=C(Cc1n[nH]c(=O)[nH]c1=O)N/N=C/c1ccccc1 -5.4%, CCn1c(SCC(=O)O)nnc1-c1ccccc1 -9.1%, CCn1c(SCC(=O)c2ccc(O)c(O)c2)nnc1-c1ccc(C)cc1 -7.9%, Cc1ccccc1CSc1nccn1-c1ccccc1 19%, COc1ccc(-c2nnc3n2N=C(c2cccc(Br)c2)CS3)cc1OC 7.3%, COc1ccc(C2=Nn3c(nnc3-c3ccco3)SC2)cc1 -72.6%, COc1ccc(C2=Nn3c(nnc3-c3ccco3)SC2)cc1OC 14.5%, COc1cccc(C2=Nn3c(nnc3-c3ccccc3O)SC2)c1 -37.4%, CCOC(=O)CC1C(=O)NCCN1C(=O)c1cccc(C(F)(F)F)c1 (stereo not drawn) 4.8%, COc1ccc(S(=O)(=O)NCC(=O)N(CC(=O)NCC2CCCO2)c2cc(C)ccc2C)cc1 (stereo not drawn) -64.9%, Cc1ccc(Cn2nnnc2CN2CCC(c3nc4ccc(Cl)cc4[nH]3)CC2)cc1 -87.9%, Cc1cc2nc(C3CCN(Cc4nnnn4Cc4ccccc4)CC3)[nH]c2cc1C -140%, COCCCNC(=O)CCn1c(=O)c2ccccc2n(CC(=O)Nc2cc(Cl)ccc2C)c1=O 7.1%, Cc1c(O)ccc(C(=O)COc2ccccc2F)c1O 8.2%, C=CCNc1ncnc2ccccc12 7.5%, Cc1ccc(N2Cc3ccccc3OC(C)C2=O)cc1 (stereo not drawn) -23.8%, Cc1cn2c(-c3cccnc3)nnc2s1 3.7%, CCCn1c(=O)[nH]c(=O)c2c1nc(-c1ccc(OC(F)F)cc1)n2CCN1CCOCC1 12.5%, COCc1[nH]nc2c1C(c1ccc(OC)cc1)C(C#N)=C(N)O2 (stereo not drawn) 6.1%, CCCc1[nH]nc2c1C(c1cc(OC)cc(OC)c1)C(C#N)=C(N)O2 (stereo not drawn) -45.4%, COCc1[nH]nc2c1C(c1ccc(OC)c(OC)c1)C(C#N)=C(N)O2 (stereo not drawn) -0.8%, CCCc1[nH]nc2c1C(c1cccc(OC)c1)C(C#N)=C(N)O2 (stereo not drawn) -46.3%, CC(=O)N(C)c1ccc(NC(=O)/C=C/c2ccccc2Cl)cc1 0.9%, CCC1=C(OC(=O)c2ccccc2)C(C)(C)C(c2ccccc2)OC1=O (stereo not drawn) 22.6%, CC1=C(C(N)=O)C(c2ccncc2)n2nc(-c3ccccc3Cl)nc2N1 (stereo not drawn) 8.9%, CCOC(=O)c1ccc(CNC(=O)Cn2nnc(-c3ccc(C)cc3)n2)o1 1.5%, COC(=O)c1ccc(C)c(NC(=O)Cn2cnc3ccccc3c2=O)c1 5.9%, CCN=c1scc(-c2ccco2)n1/N=C/c1ccc(O)cc1 -11.5%, CCN=c1scc(-c2ccco2)n1/N=C/c1ccc(OC)c(O)c1 -2.2%, CCc1ccc(CN2CCN(S(=O)(=O)Cc3ccccc3)CC2)cc1 11.5%, CC(=O)Nc1ccc(-c2cc3ccccc3o2)cc1 0.5%, Cc1ccccc1C(=O)c1cccn1CC(=O)NCC1CCCO1 (stereo not drawn) -11.1%, COc1ccc(/C=C2\N=C3CCCCCN3C2=O)cc1OC -6.1%, COc1cccc(/C=C2\N=C3CCCCCN3C2=O)c1 2.1%, Cc1ccc(NC(=S)NC(NC(=O)Cc2cccc3ccccc23)C(Cl)(Cl)Cl)cc1 (stereo not drawn) 36.5%, Cc1ccc(C)c(NC(=S)NC(NC(=O)N(C)C)C(Cl)(Cl)Cl)c1 (stereo not drawn) -58%, Cc1nc(N2CCN(S(=O)(=O)c3ccccc3)CC2)c2c3c(sc2n1)CC(C)CC3 (stereo not drawn) -34.1%, O=C1c2ccc3c4c(ccc(c24)C(=O)N1Cc1cccnc1)C(=O)N(Cc1cccnc1)C3=O 4.9%, CC(O)CNc1nc2c(c(=O)n(C)c(=O)n2C)n1C/C=C/c1ccccc1 (stereo not drawn) -20.9%, CCCN1/C(=C2/SC(=S)N(CC)C2=O)C=Cc2ccccc21 11.9%, CCN1C(=O)/C(=C2\C=Cc3ccccc3N2CC)SC1=S 23.5%, CCn1ncc(Br)c1C(=O)N(C)C12CC3CC(CC(C3)C1)C2 -9.1%, CN(CCNC(=O)c1cccc(N2CCCC2=O)c1)Cc1ccccc1 -40.3%, O=C1Nc2ccccc2/C1=N\N=C\C1=C(N2CCOCC2)C(=C\c2ccccc2)/CC1 -12.2%, O=P(C1=C(N2CCOCC2)/C(=C\c2ccccc2)CC1)(N1CCOCC1)N1CCOCC1 -69.4%, O=C(O)c1c(Cl)c(Cl)c(Cl)c(Cl)c1C(=O)N1CCCC1 -10.8%, CCOCC(O)CSCc1ccc(Cl)cc1 (stereo not drawn) -5%, COc1ccc(CNC(=O)c2ccc(-c3ccccc3)cc2)cc1 6.9%, Fc1cccc(Cl)c1CSc1nnnn1-c1ccc2c(c1)OCO2 22.7%, Fc1ccccc1CSc1nnnn1-c1ccc2c(c1)OCO2 13.8%, CCOC(=O)CC(=O)CSc1nc2c(cc1C#N)CCC2 0%, CC(C)NS(=O)(=O)c1ccc(OCC(=O)NCc2ccccc2)cc1 -1.7%, O=C1C2CC=CCC2C(=O)N1c1n[nH]c(Cc2ccccc2)n1 (stereo not drawn) 62.3%, O=C1C2C3C=CC(C3)C2C(=O)N1c1cccc(N2C(=O)C3C4C=CC(C4)C3C2=O)n1 (stereo not drawn) -1.8%, O=C1C2C3C=CC(C3)C2C(=O)N1Cc1cccnc1 (stereo not drawn) 0.6%, O=C1C2CC=CCC2C(=O)N1c1n[nH]c(CCc2ccccc2)n1 (stereo not drawn) -20.2%, O=C1C2C3C=CC(C3)C2C(=O)N1c1cccnc1 (stereo not drawn) 15.9%, O=C1C2C3C=CC(C3)C2C(=O)N1c1n[nH]c(CCc2ccccc2)n1 (stereo not drawn) 30%, Cc1ccc(SCCNC(=O)C(CO)(CO)CO)cc1 11.9%, COc1ccc(CN(Cc2cc3ccc(C)cc3[nH]c2=O)Cc2nnnn2C2CCCC2)cc1 -54.8%, Cc1ccc(-c2cc(C(=O)N/N=C\c3cnn(C)c3C)c3ccccc3n2)cc1C -102%, C=CCn1c(SCC(=O)Nc2ccccc2OC)nnc1-c1ccco1 8%, O=C(C1CC1)N1CCN=C1SCc1cccc(C(F)(F)F)c1 3%, CCOCCCNC(=O)C1CCCN1S(=O)(=O)c1ccc(Cl)cc1 (stereo not drawn) 8.4%, C#CC(CC)(CC)NC(=O)c1c(C)noc1C 4.5%, O=C(Cc1cccs1)NCc1ccc(F)cc1 -6%, CN1CCN(c2nc3c(c(=O)n(C)c(=O)n3C)n2CC(=O)C23CC4CC(CC(C4)C2)C3)CC1 -54.5%, O=C1/C(=C/c2cccs2)SC(=S)N1c1ccccc1 12.2%, CCN(CC)c1ccc(N2C(=O)/C(=C/c3cccs3)SC2=S)cc1 3.4%, CC(C)N(CCNS(=O)(=O)c1ccc(Cl)cc1)C(C)C 9.6%, O=C(Nc1ccccc1C(F)(F)F)c1ccc(CN2CCC(Cc3ccccc3)CC2)cc1 -22.3%, Cc1ccc(-c2cc(C(=O)N/N=C/c3c(C)nn(-c4ccccc4)c3C)[nH]n2)cc1 -2.5%, Cc1nn(-c2ccccc2)c(C)c1/C=N/NC(=O)c1cc(C(C)(C)C)[nH]n1 -32%, O=c1[nH]c(CSc2nnc(-c3ccncc3)n2Cc2ccco2)nc2ccccc12 -3.5%, N=c1oc2ccc3ccccc3c2cc1-c1nnc2n1CCCCC2 -35.4%, CC1CCC/C(=N/Nc2ccc([N+](=O)[O-])cc2[N+](=O)[O-])C1 (stereo not drawn) 21.1%, O=[N+]([O-])c1ccc(C2CCCC/C2=N/OCc2ccc(F)cc2)c([N+](=O)[O-])c1 (stereo not drawn) 25.8%, CCN(CC)CCCNC(=O)N[C@@H](Cc1ccccc1)C(=O)O -2.1%, CC(=O)c1c(C(C)=O)c(C)n(-c2ccc(O)cc2)c1C -4.3%, O=C(NCc1cccnc1)NC1(C(F)(F)F)Oc2ccccc2O1 12.3%, COCC(C)NC(=O)NC1(C(F)(F)F)Oc2ccc(Cl)cc2O1 (stereo not drawn) 34.9%, CC(NC(=O)NCc1cccnc1)(C(F)(F)F)C(F)(F)F -6.1%, CCCCNC(=O)NC1(C(F)(F)F)Oc2ccccc2O1 -12%, Cc1nccn1S(=O)(=O)c1ccc(Br)cc1Br -1.1%, OC(CC1CC12c1ccccc1-c1ncccc12)(c1ccccc1)c1ccccc1 (stereo not drawn) -45%, CCCCn1cc(C(=O)c2cc(Br)ccc2O)cc(C#N)c1=O -1.5%, CCCC1CCc2c(c3ccccc3[nH]c2=O)O1 (stereo not drawn) -5%, CC1CCc2c(c3ccccc3[nH]c2=O)O1 (stereo not drawn) 9%, Fc1ccc(CSc2nnc(-c3cnccn3)n2Cc2ccco2)cc1 7.7%, CCCCOC(=O)CNc1n[nH]c(=S)[nH]c1=O -1.8%, CCCCOC(=O)C(C)Nc1n[nH]c(=O)[nH]c1=O (stereo not drawn) 3.9%, CCN1CCN(Cc2nc3c(c(=O)n(C)c(=O)n3C)n2Cc2cccc3ccccc23)CC1 -34.1%, Cc1ccccc1CN(c1ccc(C(=O)N2CCc3ccccc3C2)cc1)S(C)(=O)=O -40.7%, O=C(c1cccs1)c1coc2ccc(O)c(CN3CCOCC3)c12 -1%, Cc1ccc(OCn2c(=O)sc3ccccc32)cc1 -9%, O=c1sc2ccccc2n1CCOc1ccccc1 33.9%
